Results on eight compounds are retold here after PubChem BioAssay (NCATS).

Assay [1] has as its target Lysosomal acid glucosylceramidase (Homo sapiens) (UniProt P04062). Briefly: Glucocerebrosidase-p2 (AID 348; in the data active = potency below about 10 µM; note: potency is the fitted concentration of half-maximal effect). Particulars: purified GBA, blue fluorogenic substrate, 40 min. In a few lines:
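Normal human glucocerebrosidase (0.2 nM) with blue fluorogenic substrate (80 uM final) in citrate/phosphate pH 5.9 with 10mM sodium taurocholate, 0.01% tween-20; 40 min RT, NaOH/glycine stop; fluorescence Ex 365/Em 440; AC50 from a titration from 0.6 nM upwards.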

Assay [2] can be described thus: Stat Signaling Pathway (AID 446).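 Note: ME-180 cervical cancer cells given 40 pM IL-6 alongside compound; SIE-controlled beta-lactamase reporter measured as 460/530 nm FRET emission ratio; % is set by controls: 0 for no effect and ±100 for the full control effect.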 Particulars: ME-180 SIE beta-lactamase reporter, IL-6 stimulated, 5 h; at 7.69 µM (top of the series) unless noted. In outline:
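Compound effects on IL-6-induced STAT reporter activity were measured in ME-180 cells. After overnight culture, cells were co-treated with 40 pM IL-6 for 5 hrs before beta-lactamase substrate loading at room temperature.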

Assay [3] concerns the target Glucocorticoid receptor (Homo sapiens) (UniProt P04150). Description: GR-EFC Redistribution (AID 451; calls by dose curve; note: potency is the fitted concentration of half-maximal effect). Particulars: CHO-K1 GR-EFC translocation, beta-gal luminescence, 2 h. In outline: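 Translocation of GR-ED fusion to nuclear EA restores b-gal, read by luminescence after 1 h room-temperature detection. Engineered CHO-K1 biosensor cells, 1,000/well, exposed 2 h at 37 C to titrations up to 46 uM final.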

Assay [4] concerns the target Mitogen-activated protein kinase 10 (Mus musculus) (UniProt Q61831). Briefly: JNK3 AlphaScreen Assay (AID 530).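 Note: kinase came from lysate of stimulated human HepG2 cells; signal reports phosphorylation of biotinylated GST-cJun 1-79 at Ser73 with 10 µM ATP; % is set by controls: 0 for no effect and ±100 for the full control effect.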 Particulars: JNK3 lysate, c-Jun phosphorylation; series mostly up to 57.1 µM. In outline:
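qHTS titrations with 15 min compound pre-incubation before adding ATP (10 uM final). Read-out: AlphaScreen of Ser73-phosphorylated biotin-GST-cJun using HepG2 lysate JNK3 activated by IL-1β and TNFα.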
On the technique in general: Alpha assays give light when donor and acceptor beads are brought close together.

Assay [5] concerns the target 3',5'-cyclic-AMP phosphodiesterase 4B (Homo sapiens) (UniProt Q07343). Briefly: qHTS Assay for Inhibitors of PDE-IV (AID 607; active = well fitted activation curve with a large enough effect in the main read-out, with a control signal flat, not every such curve was filed as active; note: % of control where 0% means no effect). Particulars: HEK293 ACTOne CNG channel cells, membrane potential fluorescence; series mostly up to 22.9 µM. In outline:
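ACTOne HEK293 cells carry a modified cAMP-gated CNG channel and express endogenous PDE4; plated 1000 cells/well, compounds up to 22.9 uM final. Membrane-potential dye fluorescence (ex 535/em 590) was read; parental cells received 10 uM forskolin + 100 uM RO 20-1724.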
For orientation: Quantitative high-throughput screening tests each substance at several concentrations.

Assay [6] in a line: qHTS Assay for Lipid Storage Modulators (AID 1519; calls by dose curve). Particulars: Drosophila S3 cells, BODIPY lipid droplet/cell ratio, laser cytometry, cells loaded with oleic acid; for activity change, negative = inhibition: at 57.5 µM (top of the series). In a few lines: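 Cells seeded at 5,000 per well were treated with compounds over a concentration series and loaded with oleic acid (400 uM, as added). Lipid droplet fluorescence (488 nm excitation, 500-530 nm channel) was read by laser-scanning cytometry and normalized to 20 uM Triacsin C.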

The target in assay [7] is Cytochrome P450 1A2 (Homo sapiens) (UniProt P05177). Description: p450-cyp1a2 (AID 410; calls by dose curve; note: potency is the fitted concentration of half-maximal effect). Particulars: recombinant CYP1A2, luciferin-ME demethylation, luminescence; series mostly up to 57 µM. In a few lines:
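Luminescent demethylation readout: Luciferin-ME (100uM, equal to Km) turned over by 20nM CYP1A2 for 60 min at room temperature after NADPH regeneration addition, following 10 min compound preincubation. Normalization used 57 uM furafylline as full inhibition.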

The target in assay [8] is Glucocorticoid receptor (Homo sapiens) (UniProt P04150). Description: GR-GFP Redistribution (AID 450;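 active = compounds whose dose series gives a full or clear partial fitted curve of increased nuclear translocation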; note: potency is the fitted concentration of half-maximal effect). Particulars: U2OS GR-GFP nuclear translocation, laser cytometry, 2 h.
Chain of Glucocorticoid receptor (Homo sapiens) (P04150 whole entry, looked up, the tested form may be a part): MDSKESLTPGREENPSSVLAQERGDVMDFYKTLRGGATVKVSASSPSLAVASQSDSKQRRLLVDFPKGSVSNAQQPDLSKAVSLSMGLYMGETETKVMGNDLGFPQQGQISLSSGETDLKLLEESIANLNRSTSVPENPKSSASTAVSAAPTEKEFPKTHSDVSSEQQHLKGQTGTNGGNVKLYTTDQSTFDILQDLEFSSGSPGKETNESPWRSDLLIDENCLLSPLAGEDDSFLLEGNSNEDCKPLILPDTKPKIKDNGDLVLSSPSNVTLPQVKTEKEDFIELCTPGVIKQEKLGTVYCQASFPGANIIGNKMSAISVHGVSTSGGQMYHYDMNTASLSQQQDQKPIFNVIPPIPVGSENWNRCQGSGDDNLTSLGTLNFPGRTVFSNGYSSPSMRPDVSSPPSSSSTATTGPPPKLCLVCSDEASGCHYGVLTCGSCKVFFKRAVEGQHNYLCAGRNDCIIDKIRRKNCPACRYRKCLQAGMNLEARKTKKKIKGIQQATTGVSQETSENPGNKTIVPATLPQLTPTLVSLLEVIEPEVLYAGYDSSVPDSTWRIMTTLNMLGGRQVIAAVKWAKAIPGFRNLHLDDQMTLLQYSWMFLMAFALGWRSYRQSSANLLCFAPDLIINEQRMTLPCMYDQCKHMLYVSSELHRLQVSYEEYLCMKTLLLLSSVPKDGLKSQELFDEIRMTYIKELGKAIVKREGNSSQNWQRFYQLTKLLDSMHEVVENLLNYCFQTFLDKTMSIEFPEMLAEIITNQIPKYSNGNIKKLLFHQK
Assay [9] in a line: qHTS Assay for Identification of Small Molecule Agonists for Hypoxia Response Element Signaling Pathway (AID 914; active = well fitted activation curve with a large enough effect in the signal ratio, with a control signal flat, not every such curve was filed as active; the % refers to the signal ratio; note: potency is the fitted concentration of half-maximal effect). Particulars: ME-180 HRE-bla reporter, beta-lactamase ratio, CoCl2, 17 h; activation: stronger effect = higher value. In a few lines:
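Compounds in a titration series were added to ME-180 reporter cells alongside an EC50 level of CoCl2. After 17 hours, beta-lactamase activity was read as the 460nm/530nm emission ratio of CCF4, giving AC50 values.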

Assay [10] in a line: AP1 Signaling Pathway (AID 357).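 Note: ME-180 reporter cells stimulated with EGF at its EC50 level; % is set by controls: 0 for no effect and ±100 for the full control effect.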 Particulars: ME-180 (cervical carcinoma) AP-1-bla reporter, EGF-induced, beta-lactamase ratio, 5 h; at 7.69 µM (top of the series) unless noted. In outline: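 A ratiometric CCF4 readout (405 nm excitation; 460 and 530 nm emission) quantified AP-1-driven beta-lactamase in ME-180 cells after 5 h with compound and EC50 EGF; AC50 values were derived for activators and inhibitors.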

Assay [11] in a line: NFAT Signaling Pathway (AID 444).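 Note: carbachol stimulus at about its EC50 of 1 µM final; % is set by controls: 0 for no effect and ±100 for the full control effect.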 Particulars: Jurkat NFAT-bla M1, carbachol, beta-lactamase ratio, 5 h; at 7.69 µM (top of the series) unless noted. In a few lines: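 Read-out: CCF4 FRET ratio (460 nm/530 nm) after 1 h RT dye loading, used for %activity and AC50 from titration series. Cells: Jurkat NFAT-β-lactamase/M1 line, treated with compound plus 1 uM carbachol for 5 h, 37 °C.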

Assay [12] addresses Cytochrome P450 3A4 (Homo sapiens) (UniProt P08684). Briefly: qHTS Assay for Activators of Cytochrome P450 3A4 (AID 885; active = well fitted curve in the direction sought with a large enough effect; an effect the other way counts as inactive or inconclusive; note: nearly all actives have a fitted effect of over 65% in size). Particulars: recombinant CYP3A4, Luciferin-PPXE luminescence, 60 min; series mostly up to 57.1 µM. In outline: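 CYP3A4 activity: Luciferin-PPXE O-dealkylation, 25uM substrate, 200mM KPO4, RT throughout. Read-out is luciferase luminescence; higher values reflect activation.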

The nature of assay [13]: Confirmation and Secondary Assay for Modulators of Hemoglobin Beta Chain Splicing at IVS2 654 locus (AID 910; active = well fitted curve in the direction sought with a large enough effect; an effect the other way counts as inactive or inconclusive;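 note: HeLa cells stably carrying EGFP split by mutant beta-globin IVS2-654 intron; per-well total GFP intensity by laser scanning cytometry after 2-day treatment; % of control where 0% means no effect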). Particulars: HeLa EGFP-654 splicing reporter, GFP fluorescence, 48 h; series mostly up to 38.3 µM. In a few lines:
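Readout: per-well total peak green fluorescence (488 nm ex, 500–520 nm em) from objects 5–250 µm, reflecting correct splicing of an EGFP-654 reporter. Compounds were applied for 2 days at 37 °C to overnight-plated HeLa EGFP-654 cells; controls were DMSO and 500 nM IVS2-654 PNA.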

The nature of assay [14]: Confirmation and Secondary Assay for Modulators of Hemoglobin Beta Chain Splicing at IVS2 705 locus (AID 930; active = well fitted curve in the direction sought with a large enough effect; an effect the other way counts as inactive or inconclusive;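 note: HeLa cells stably expressing the EGFP-705 splicing reporter; % of control where 0% means no effect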). Particulars: HeLa EGFP-705 splicing reporter, GFP fluorescence, 48 h; series mostly up to 38.3 µM. In outline: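 Assay measures total GFP intensity per well in HeLa EGFP-705 cells after 2 days with compound; mis-splicing normally truncates EGFP, so fluorescence indicates corrected splicing.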

Where [15] appears, read: measured here: cell count channel max response.
[16] abbreviates: measured here: lipid channel max response.

Each structure is given as a SMILES string. Inconclusive results are not listed. Active and inactive are the calls of the source. Unless noted, calls come from the whole dose curve; as a rule, active = well fitted curve in either direction with a large enough effect (not every such curve was filed as active); inconclusive = small, poorly fitted or top-dose-only effect, or another doubt; inactive = flat fitted curve, though single readings scatter.

Chain of 3',5'-cyclic-AMP phosphodiesterase 4B (Homo sapiens) (Q07343 whole entry, looked up): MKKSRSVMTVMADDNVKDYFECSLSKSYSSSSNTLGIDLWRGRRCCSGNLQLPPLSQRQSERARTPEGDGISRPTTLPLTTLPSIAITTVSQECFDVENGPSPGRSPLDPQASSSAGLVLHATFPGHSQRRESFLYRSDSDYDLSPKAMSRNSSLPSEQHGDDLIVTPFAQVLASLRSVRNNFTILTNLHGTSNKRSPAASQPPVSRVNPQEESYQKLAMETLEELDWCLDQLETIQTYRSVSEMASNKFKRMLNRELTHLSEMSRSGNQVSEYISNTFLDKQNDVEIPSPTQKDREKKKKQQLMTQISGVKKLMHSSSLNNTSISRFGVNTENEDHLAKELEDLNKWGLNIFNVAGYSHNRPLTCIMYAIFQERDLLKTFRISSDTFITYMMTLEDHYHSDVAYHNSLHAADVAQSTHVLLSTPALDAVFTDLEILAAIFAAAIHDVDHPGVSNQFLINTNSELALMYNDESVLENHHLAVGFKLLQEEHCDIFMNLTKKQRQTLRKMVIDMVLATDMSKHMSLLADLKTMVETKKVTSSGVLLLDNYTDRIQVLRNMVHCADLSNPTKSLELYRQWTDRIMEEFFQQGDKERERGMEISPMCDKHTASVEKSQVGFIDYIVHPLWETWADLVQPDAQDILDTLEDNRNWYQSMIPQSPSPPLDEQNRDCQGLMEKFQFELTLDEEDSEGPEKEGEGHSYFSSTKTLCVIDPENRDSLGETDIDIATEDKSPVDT
Chain of Lysosomal acid glucosylceramidase (Homo sapiens) (P04062 whole entry, looked up): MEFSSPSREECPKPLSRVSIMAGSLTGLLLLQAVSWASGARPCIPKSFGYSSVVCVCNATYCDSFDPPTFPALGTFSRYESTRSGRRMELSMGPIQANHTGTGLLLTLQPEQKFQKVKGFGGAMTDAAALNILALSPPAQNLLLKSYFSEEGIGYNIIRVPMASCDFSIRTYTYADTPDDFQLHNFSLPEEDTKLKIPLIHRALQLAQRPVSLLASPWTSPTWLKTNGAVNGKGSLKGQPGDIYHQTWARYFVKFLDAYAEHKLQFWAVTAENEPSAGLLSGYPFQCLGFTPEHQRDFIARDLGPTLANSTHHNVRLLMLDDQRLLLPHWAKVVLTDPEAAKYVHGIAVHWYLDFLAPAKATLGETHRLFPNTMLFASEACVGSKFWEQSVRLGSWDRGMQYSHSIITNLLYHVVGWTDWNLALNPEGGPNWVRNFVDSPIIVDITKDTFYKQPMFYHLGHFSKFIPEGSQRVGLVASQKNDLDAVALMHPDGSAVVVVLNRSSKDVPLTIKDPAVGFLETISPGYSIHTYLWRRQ
Chain of Cytochrome P450 1A2 (Homo sapiens) (P05177 whole entry, looked up): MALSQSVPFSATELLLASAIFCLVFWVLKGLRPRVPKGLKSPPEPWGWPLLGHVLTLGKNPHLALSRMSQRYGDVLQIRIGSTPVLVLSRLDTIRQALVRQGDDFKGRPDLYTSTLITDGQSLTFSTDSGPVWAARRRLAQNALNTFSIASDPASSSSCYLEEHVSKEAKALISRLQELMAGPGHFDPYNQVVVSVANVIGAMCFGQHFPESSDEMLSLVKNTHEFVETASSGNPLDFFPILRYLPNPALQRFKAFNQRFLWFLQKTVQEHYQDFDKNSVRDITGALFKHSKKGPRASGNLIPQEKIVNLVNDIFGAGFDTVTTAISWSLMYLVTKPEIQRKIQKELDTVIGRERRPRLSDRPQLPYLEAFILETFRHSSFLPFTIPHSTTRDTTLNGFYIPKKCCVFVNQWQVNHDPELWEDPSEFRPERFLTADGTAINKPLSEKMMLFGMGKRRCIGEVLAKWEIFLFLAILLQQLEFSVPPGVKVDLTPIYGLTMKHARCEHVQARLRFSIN
Chain of Cytochrome P450 3A4 (Homo sapiens) (P08684 whole entry, looked up): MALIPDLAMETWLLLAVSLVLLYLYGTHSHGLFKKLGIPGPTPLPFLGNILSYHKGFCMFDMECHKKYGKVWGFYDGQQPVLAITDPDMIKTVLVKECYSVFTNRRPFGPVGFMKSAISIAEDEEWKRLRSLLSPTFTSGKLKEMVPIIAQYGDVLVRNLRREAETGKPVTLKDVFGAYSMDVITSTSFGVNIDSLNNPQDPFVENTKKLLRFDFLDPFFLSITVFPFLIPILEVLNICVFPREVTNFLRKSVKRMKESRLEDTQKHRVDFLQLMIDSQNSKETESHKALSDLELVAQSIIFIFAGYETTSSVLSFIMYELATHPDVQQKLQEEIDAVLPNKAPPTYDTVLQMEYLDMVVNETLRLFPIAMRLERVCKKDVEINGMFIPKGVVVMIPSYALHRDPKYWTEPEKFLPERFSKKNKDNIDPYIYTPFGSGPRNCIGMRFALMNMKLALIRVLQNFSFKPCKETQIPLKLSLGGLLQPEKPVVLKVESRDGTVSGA

`O=S(=O)(c1ccccc1)N1CCC2(CCN(c3ccncc3)CC2)CC1`: the values for the Potency in assay [1] and in [3] were > 11.4 µM (inactive) and > 46 µM (inactive), respectively. In addition, the activity, negative = inhibition in assay [2] was 1.98% (inactive). Besides, the Potency entry in [4] and in [5] was “inactive” throughout. Besides, the activity change, negative = inhibition in assay [6] was 3.52% (inactive). Besides, the max response in [6] (setting [15]) is 9.97%; in assay [6] (setting [16]) it was 17%.

For `CN1CCN(c2ncc3nc(-c4ccccc4)c(=O)n(CCC#N)c3n2)CC1`, the Potency in assay [1] was > 11.4 µM (inactive); in assay [7], 20 µM (active); in assay [8], > 9.22 µM (inactive); in assay [3], > 46 µM (inactive); in assay [9], 3.16 µM (active). Moreover, the Potency entry in assay [4] and in [5] was “inactive” in each case. Further, in assay [6], the activity change, negative = inhibition is 6.29% (inactive). For the same compound, the values for the max response in [6] (setting [15]) and in [6] (setting [16]) were 19.8% and 27.5%, respectively.

With `O=c1c(CCc2ccccc2)nc2cnc(N3CCOCC3)nc2n1C[C@H]1CCCO1`, the Potency was > 11.4 µM (inactive) in assay [1], > 9.22 µM (inactive) in [8] and > 46 µM (inactive) in [3]. For the same compound, the activity change, negative = inhibition in assay [10] was -13.7% (inactive); in assay [11] it was -4.34% (inactive); in assay [6], -15.5% (inactive). For the same compound, the activity, negative = inhibition in assay [2] was -10.8% (inactive). Besides, the Potency result in assay [4] and in [5] was “inactive” throughout. The max response in [6] (setting [15]) is -5.26%; in assay [6] (setting [16]), -6.55%.

For `COc1ccc(-c2nc3cnc(N4CCNCC4)nc3n(C3CC3)c2=O)cc1`, the Potency in assay [1] is > 11.4 µM (inactive); in [7], 6.31 µM (active); in assay [8], > 9.22 µM (inactive); in assay [3], > 46 µM (inactive); in [9], 3.16 µM (active). Further, the Potency entry in assay [4], in [5] and in [12] was “inactive” throughout. Further, the activity change, negative = inhibition in [6] was 0.741% (inactive). The max response was 4.22% in assay [6] (setting [15]) and 6.87% in [6] (setting [16]).

`COc1ccc(NC(=O)N2CCC3(CC2)CCN(C(=O)c2cc(C(F)(F)F)cc(C(F)(F)F)c2)CC3)cc1`: the Potency in assay [1] is > 11.4 µM (inactive); in assay [3], > 46 µM (inactive). Further, the activity change, negative = inhibition in [10] was -5.96% (inactive); in assay [6], -8% (inactive). Further, the activity, negative = inhibition in assay [2] was -5.72% (inactive). Besides, the Potency result in assay [4] and in [5] was “inactive” throughout. Moreover, the max response in [6] (setting [15]) was 3.79%; in [6] (setting [16]) it was -1.48%.

For `COc1ccccc1CNc1ncncc1-c1ccc(N(C)C)cc1`, the values for the Potency in [1], in assay [8] and in [3] were > 11.4 µM (inactive), > 46 µM (inactive) and > 46 µM (inactive), respectively. Moreover, the activity change, negative = inhibition in [10] is -14.4% (inactive); in [11] it was -2.91% (inactive); in assay [6], 7.79% (inactive). Besides, in assay [2], the activity, negative = inhibition was -7.61% (inactive). Moreover, the Potency entry in [13] was “inactive”. The compound was classed as inactive in [14]. Besides, the figures for the max response in assay [6] (setting [15]) and in assay [6] (setting [16]) were -12.6% and -7.14%, respectively.

`COc1ccccc1CN1CCC2(CC1)CCN(C(=O)c1cc(C(F)(F)F)cc(C(F)(F)F)c1)CC2`: the Potency in assay [1] is > 11.4 µM (inactive); in assay [3], > 46 µM (inactive). Moreover, the activity change, negative = inhibition in assay [10] is -13.2% (inactive); in [6], 0.332% (inactive). The activity, negative = inhibition in [2] is -3.31% (inactive). Besides, the Potency result in [4] and in assay [5] was “inactive” throughout. Besides, the max response in assay [6] (setting [15]) was -5.08%; in [6] (setting [16]) it was 1.32%.

As to `Cc1cccc(CNc2ccnc(-c3cccc(NS(C)(=O)=O)c3)n2)c1`, the Potency in assay [1] was > 11.4 µM (inactive); in [8], > 46 µM (inactive); in assay [3], > 46 µM (inactive). The activity change, negative = inhibition in assay [10] was -18.5% (inactive); in [11], 9.66% (inactive); in assay [6] it was 8.1% (inactive). Besides, the Potency result in assay [4], in [5] and in assay [13] was “inactive” each time. In addition, in assay [14], the compound was called inactive. The results for the max response in assay [6] (setting [15]) and in assay [6] (setting [16]) were 4.58% and -1.23%, respectively.
